In the supplement of paper PMC10849652:
Targets with a hit are over-represented here; the source holds about 8,800 in all. About 0.5% of all pairs of compound and target were hits.

Assays:
Assay in all cases: log2 fold change, soluble protein after heating vs DMSO (PISA); higher = thermal stabilisation; K562 lysate, 10 uM; active = over 0.2 and 3.5 SD of the protein, either way, in both replicates (recomputed)
[1] = compound: CC1=C(C=C(C=C1)NC(=O)C2=CC(=CC=C2)C(C)(C)C#N)NC3=CC4=C(C=C3)N=CN(C4=O)C
Outline: (§1)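 Following dounce homogenisation of K562 pellets in PBS pH 7.4 with 1 mM MgCl2, crude extract at 1 mg/mL protein was incubated for 30 min with 10 μM compound. Aliquots were then heated for 3 min over 48°C-58°C and pooled, NP-40 was added to 0.5% at 4°C, and soluble protein was recovered as the supernatant at 21,000xg for 90 min. Channel-sum-equalised TMTpro 16plex LC-MS/MS quantified this protein. Each value, from duplicates, is a log-two fold change in thermal stability relative to solvent controls.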

sotrastaurin = compound: CN1CCN(c2nc(C3=C(c4c[nH]c5ccccc45)C(=O)NC3=O)c3ccccc3n2)CC1 [sotrastaurin]
Outline: as §1

[2] = compound: CC1=C(C(CC(=O)N1)C2=CC=C(C=C2)C(F)(F)F)C(=O)NC3=C(C=C4C(=C3)C=NN4)F
Outline: as §1

vemurafenib = compound: CCCS(=O)(=O)Nc1ccc(F)c(C(=O)c2c[nH]c3ncc(-c4ccc(Cl)cc4)cc23)c1F [vemurafenib]
Outline: as §1

[3] = compound: CC[C@@H]1C(=O)N(C)c2cnc(Nc3ccc(C(=O)NC4CCN(C)CC4)cc3OC)nc2N1C1CCCC1
Outline: as §1

[4] = compound: CC(=O)c1cnc2ccc(-c3cc(Cl)c(O)c(Cl)c3)nc2c1N[C@H]1CC[C@H](CN(C)C)CC1
Outline: as §1

ralimetinib = compound: CC(C)(C)Cn1c(N)nc2ccc(-c3[nH]c(C(C)(C)C)nc3-c3ccc(F)cc3)nc21 [ralimetinib]
Outline: as §1

[5] = compound: CC(C)(O)CC(=O)NCCn1ccc2ncnc(Nc3ccc(Oc4cccc(C(F)(F)F)c4)c(Cl)c3)c21
Outline: as §1

[6] = compound: CC(C)C1=C2N=C(C=C(N2N=C1)NCC3=CC=CC=C3)NCCCCCCN
Outline: as §1

[7] = compound: CC1=C(C=C(C=C1)NC(=O)C2=CC(=CC=C2)N(C)C)NC(=O)C3=CC=C(C=C3)O
Outline: as §1

[8] = compound: CC1=CC=C(C=C1)SC2=C3C=C(SC3=CN=C2)C(=O)N
Outline: as §1

[9] = compound: CCCS(=O)(=O)Nc1ccc(F)c(C(=O)c2c[nH]c3ncc(Cl)cc23)c1F
Outline: as §1

volasertib = compound: CC[C@@H]1C(=O)N(C)c2cnc(Nc3ccc(C(=O)N[C@H]4CC[C@H](N5CCN(CC6CC6)CC5)CC4)cc3OC)nc2N1C(C)C [volasertib]
Outline: as §1

[10] = compound: CCn1c(C(=O)N(C2CC2)C2CC2)cc2c3c(ncn3C)c(Nc3cc(C)n(C)n3)nc21
Outline: as §1

[11] = compound: CCn1cc(-c2ccnc3[nH]c(-c4cccc(CN(C)C)c4)cc23)c(-c2ccc(NC(=O)N(C)C)cc2)n1
Outline: as §1

[12] = compound: CN1CCC(CNc2ccc3ncc(-c4cccc(OC(F)(F)F)c4)n3n2)CC1
Outline: as §1

[13] = compound: CC1=C(C2=C(C=C1)C(=O)C3=CC=CC=C3N2CCCN)C
Outline: as §1

saracatinib = compound: CN1CCN(CCOc2cc(OC3CCOCC3)c3c(Nc4c(Cl)ccc5c4OCO5)ncnc3c2)CC1 [saracatinib]
Outline: as §1

ibrutinib = compound: C=CC(=O)N1CCC[C@@H](n2nc(-c3ccc(Oc4ccccc4)cc3)c3c(N)ncnc32)C1 [ibrutinib]
Outline: as §1

barasertib = compound: CCN(CCCOc1ccc2c(Nc3cc(CC(=O)Nc4cccc(F)c4)[nH]n3)ncnc2c1)CCOP(=O)(O)O [barasertib]
Outline: as §1

Measured: log2 fold change

MAP3K4 isoform 2 (UniProt Q9Y6R4)
inactive: [1] -0.005 | sotrastaurin -0.004

MAP3K6 (UniProt O95382)
UniProt O95382, sequence (O95382 whole entry, looked up): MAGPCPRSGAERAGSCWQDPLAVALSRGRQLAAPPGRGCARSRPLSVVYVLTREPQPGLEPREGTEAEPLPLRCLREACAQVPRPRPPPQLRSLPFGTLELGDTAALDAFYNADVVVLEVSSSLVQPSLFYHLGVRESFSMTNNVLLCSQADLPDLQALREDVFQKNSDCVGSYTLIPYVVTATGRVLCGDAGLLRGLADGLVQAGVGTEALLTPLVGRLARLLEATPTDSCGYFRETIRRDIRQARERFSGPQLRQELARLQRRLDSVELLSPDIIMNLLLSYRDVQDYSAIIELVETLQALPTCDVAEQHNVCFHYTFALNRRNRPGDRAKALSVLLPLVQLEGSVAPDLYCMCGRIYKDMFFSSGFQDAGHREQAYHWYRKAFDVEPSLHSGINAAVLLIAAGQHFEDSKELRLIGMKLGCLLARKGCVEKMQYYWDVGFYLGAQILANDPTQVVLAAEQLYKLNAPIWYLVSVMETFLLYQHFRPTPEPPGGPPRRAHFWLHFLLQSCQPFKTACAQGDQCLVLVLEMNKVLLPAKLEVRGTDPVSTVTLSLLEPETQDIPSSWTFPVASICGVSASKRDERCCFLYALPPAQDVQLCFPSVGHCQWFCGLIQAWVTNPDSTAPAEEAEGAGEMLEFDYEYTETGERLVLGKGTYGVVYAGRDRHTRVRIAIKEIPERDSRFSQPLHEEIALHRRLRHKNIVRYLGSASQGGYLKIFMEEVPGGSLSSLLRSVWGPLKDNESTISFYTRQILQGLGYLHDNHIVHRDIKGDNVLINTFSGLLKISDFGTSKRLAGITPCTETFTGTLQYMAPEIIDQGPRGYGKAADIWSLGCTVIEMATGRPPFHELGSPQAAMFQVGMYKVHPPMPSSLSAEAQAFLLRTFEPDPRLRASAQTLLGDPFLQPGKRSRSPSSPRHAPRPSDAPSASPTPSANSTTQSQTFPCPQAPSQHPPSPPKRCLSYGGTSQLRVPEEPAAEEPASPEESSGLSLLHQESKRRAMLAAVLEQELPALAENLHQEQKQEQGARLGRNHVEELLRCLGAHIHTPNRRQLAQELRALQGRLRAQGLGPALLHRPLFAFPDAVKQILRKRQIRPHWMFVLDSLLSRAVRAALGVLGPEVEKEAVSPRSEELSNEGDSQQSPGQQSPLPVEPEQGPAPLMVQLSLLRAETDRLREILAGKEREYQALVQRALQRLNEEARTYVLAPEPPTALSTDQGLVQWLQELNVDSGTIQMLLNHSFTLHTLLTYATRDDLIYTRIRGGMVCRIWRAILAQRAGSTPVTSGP
inactive: [2] -0.12 | vemurafenib -0.006 | [3] 0.164

MRPL22 (UniProt Q9NWU5)
inactive: [4] 0.001 | ralimetinib 0.018 | [5] -0.033 | [6] 0.058 | [2] 0.001 | [1] -0.017 | [7] 0.051 | [8] 0.069 | [9] 0.001 | volasertib -0.002 | [10] -0.069 | [11] -0.006 | [12] -0.045 | sotrastaurin -0.013

KRAS isoform 2 (UniProt P01116)
UniProt P01116, sequence (P01116 whole entry, looked up): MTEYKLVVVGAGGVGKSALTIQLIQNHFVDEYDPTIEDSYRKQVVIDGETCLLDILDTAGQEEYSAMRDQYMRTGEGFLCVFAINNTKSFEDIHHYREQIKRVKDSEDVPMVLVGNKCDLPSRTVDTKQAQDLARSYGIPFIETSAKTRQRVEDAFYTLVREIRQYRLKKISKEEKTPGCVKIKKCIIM
inactive: [4] 0.05 | ralimetinib 0.071 | [5] -0.078 | [6] -0.05 | [13] -0.011 | [1] -0.025 | [7] 0.004 | [8] 0.059 | [9] 0.019 | [3] 0.156 | volasertib -0.125 | [10] 0.077 | saracatinib -0.06 | sotrastaurin -0.013

LYN isoform 2 (UniProt P07948)
UniProt P07948, sequence (P07948 whole entry, looked up): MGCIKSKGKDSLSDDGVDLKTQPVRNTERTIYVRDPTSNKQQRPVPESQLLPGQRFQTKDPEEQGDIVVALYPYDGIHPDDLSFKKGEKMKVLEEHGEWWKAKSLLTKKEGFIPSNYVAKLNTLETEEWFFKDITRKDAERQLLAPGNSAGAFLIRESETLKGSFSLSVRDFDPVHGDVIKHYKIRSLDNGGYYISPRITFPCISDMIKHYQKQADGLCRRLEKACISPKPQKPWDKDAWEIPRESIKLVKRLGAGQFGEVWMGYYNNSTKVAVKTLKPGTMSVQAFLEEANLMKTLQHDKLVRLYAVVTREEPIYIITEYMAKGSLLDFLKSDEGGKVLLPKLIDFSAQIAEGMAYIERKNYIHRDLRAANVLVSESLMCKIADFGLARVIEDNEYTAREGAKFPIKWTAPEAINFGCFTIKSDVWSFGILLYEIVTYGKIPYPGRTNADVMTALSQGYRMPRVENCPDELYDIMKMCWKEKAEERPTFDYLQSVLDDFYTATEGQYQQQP
inactive: ralimetinib -0.104 | [5] 0.106 | [6] -0.061 | [2] -0.432 | [13] -0.226 | [1] 0.333 | [7] -0.008 | [3] -0.077 | [10] -0.075 | [11] -0.031 | [12] 0.024 | saracatinib 0.353 | sotrastaurin 0.074

KIF3C (UniProt O14782)
inactive: [4] -0.041 | ralimetinib -0.038 | [5] -0.032 | [6] -0.015 | [2] 0.03 | [13] -0.116 | [1] -0.007 | [7] 0.023 | [8] 0.044 | vemurafenib 0.565 | [9] -0.213 | [3] -0.296 | volasertib 0.186 | [10] 0.018 | [11] -0.138 | [12] -0.037 | saracatinib 0.02 | sotrastaurin -0.022

MRC2 (UniProt Q9UBG0)
inactive: [6] -0.015 | [2] 0.002 | [13] 0.03 | [1] 0.133 | [3] 0.205 | [11] 0.053 | [12] 0.124 | saracatinib 0.301 | sotrastaurin -0.054

MAPK12 (UniProt P53778)
UniProt P53778, sequence (P53778 whole entry, looked up): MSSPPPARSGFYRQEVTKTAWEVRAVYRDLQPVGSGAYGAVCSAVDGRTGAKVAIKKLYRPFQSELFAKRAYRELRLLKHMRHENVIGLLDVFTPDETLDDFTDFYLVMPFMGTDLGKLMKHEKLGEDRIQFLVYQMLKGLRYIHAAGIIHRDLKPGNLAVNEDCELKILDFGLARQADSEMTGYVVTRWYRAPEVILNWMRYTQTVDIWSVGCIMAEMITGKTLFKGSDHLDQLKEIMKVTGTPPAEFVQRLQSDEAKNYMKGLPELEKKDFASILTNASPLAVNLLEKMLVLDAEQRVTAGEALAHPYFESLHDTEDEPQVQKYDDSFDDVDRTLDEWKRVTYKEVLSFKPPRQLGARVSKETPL
active: [11] 0.974
inactive: ibrutinib 0.049 | ralimetinib -0.001 | [5] -0.029 | [6] -0.027 | [2] 0.074 | [13] 0.08 | [1] 0.002 | [7] -0.012 | vemurafenib 0.084 | barasertib -0.033 | [3] 0.105 | [10] -0.029 | [12] -0.169 | saracatinib 0.023

MAPK7 (UniProt Q13164)
UniProt Q13164, sequence (Q13164 whole entry, looked up): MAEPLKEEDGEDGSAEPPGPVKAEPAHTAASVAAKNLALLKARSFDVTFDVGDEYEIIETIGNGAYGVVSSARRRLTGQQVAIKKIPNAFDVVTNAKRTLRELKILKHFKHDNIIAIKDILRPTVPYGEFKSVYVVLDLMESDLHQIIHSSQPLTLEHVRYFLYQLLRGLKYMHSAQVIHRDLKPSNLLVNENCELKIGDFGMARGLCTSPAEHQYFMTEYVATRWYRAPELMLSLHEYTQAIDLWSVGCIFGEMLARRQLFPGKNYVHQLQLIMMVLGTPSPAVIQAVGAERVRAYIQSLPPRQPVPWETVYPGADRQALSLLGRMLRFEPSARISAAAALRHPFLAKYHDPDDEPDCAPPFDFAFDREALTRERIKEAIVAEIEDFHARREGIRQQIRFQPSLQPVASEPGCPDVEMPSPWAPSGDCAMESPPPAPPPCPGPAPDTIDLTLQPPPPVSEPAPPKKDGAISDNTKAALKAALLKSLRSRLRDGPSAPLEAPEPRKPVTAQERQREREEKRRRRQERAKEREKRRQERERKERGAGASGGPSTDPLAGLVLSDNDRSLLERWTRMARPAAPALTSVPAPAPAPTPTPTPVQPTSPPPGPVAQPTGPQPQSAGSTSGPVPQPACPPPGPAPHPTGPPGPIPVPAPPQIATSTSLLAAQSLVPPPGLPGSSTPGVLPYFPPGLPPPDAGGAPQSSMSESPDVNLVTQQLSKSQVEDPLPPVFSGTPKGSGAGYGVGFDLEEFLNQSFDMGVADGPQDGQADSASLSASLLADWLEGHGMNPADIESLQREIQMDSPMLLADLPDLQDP
active: [4] 0.388
inactive: [6] 0.025 | [1] -0.034 | [8] -0.013 | [9] 0.024 | [3] 0.072 | volasertib -0.056 | [11] -0.084 | [12] -0.101 | sotrastaurin -0.031

KMT2B (UniProt Q9UMN6)
inactive: [6] 0.53 | [13] -0.135 | [1] -0.072 | [3] -0.1 | saracatinib 0.081 | sotrastaurin -0.206

MEX3A (UniProt A1L020)
UniProt A1L020, sequence (A1L020 whole entry, looked up): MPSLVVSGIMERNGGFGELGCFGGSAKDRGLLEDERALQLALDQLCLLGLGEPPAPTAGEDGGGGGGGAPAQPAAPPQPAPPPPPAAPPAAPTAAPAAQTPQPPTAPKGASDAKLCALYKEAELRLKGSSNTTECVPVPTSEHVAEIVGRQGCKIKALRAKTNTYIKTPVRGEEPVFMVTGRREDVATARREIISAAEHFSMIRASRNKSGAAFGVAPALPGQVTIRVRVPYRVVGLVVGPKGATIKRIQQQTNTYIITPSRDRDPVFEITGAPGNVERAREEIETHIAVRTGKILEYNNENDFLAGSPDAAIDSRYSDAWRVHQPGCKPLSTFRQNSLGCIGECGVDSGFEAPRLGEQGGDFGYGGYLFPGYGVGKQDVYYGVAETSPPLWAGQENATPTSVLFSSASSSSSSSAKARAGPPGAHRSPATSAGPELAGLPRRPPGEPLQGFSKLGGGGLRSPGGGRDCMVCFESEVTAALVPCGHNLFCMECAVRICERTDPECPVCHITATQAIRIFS
inactive: ralimetinib -0.21 | [5] -0.123 | [2] -0.076 | [13] 0.003 | [7] -0.162 | vemurafenib -0.094 | [10] 0.191 | saracatinib 0.055

MBTPS1 (UniProt Q14703)
UniProt Q14703, sequence (Q14703 whole entry, looked up): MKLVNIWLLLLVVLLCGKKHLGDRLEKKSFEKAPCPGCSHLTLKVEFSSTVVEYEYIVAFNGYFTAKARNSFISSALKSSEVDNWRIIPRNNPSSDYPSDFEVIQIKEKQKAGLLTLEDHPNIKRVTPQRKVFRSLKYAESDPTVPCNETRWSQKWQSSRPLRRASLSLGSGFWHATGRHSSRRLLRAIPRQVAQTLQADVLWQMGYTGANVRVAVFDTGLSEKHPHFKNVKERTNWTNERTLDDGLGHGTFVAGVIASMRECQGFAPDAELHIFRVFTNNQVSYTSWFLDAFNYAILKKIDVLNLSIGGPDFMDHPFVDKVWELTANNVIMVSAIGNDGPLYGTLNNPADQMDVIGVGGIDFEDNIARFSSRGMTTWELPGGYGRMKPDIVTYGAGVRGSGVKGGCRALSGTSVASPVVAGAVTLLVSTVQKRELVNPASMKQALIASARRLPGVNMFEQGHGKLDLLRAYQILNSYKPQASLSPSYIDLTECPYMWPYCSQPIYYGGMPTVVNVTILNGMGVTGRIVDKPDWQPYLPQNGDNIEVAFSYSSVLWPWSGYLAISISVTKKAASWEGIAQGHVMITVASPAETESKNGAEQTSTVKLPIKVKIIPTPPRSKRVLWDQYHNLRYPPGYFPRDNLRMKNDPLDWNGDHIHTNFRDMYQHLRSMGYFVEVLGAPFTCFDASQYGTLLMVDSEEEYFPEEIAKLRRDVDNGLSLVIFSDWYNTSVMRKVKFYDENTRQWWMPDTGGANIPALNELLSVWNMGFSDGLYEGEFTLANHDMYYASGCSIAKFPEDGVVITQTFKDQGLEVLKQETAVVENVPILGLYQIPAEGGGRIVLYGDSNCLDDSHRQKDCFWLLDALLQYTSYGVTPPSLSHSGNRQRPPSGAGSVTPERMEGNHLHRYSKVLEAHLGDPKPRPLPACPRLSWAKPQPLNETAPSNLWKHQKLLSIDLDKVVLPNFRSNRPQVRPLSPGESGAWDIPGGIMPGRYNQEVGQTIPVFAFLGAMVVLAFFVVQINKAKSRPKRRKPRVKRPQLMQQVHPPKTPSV
inactive: ibrutinib -0.243 | ralimetinib 0.056 | [5] -0.045 | [6] -0.029 | [13] -0.041 | [1] 0.008 | [7] 0.048 | vemurafenib 0.247 | barasertib 0.199 | [3] 0.034 | [10] 0.003 | [11] 0.211 | [12] -0.185 | saracatinib -0.031 | sotrastaurin -0.014

KRI1 (UniProt Q8N9T8)
inactive: ibrutinib -0.023 | ralimetinib 0.047 | [5] -0.018 | [6] 0.043 | [2] 0.074 | [13] -0.069 | [1] 0.02 | [7] 0.046 | vemurafenib -0.079 | barasertib -0.03 | [3] 0.005 | [10] 0.021 | [11] -0.005 | [12] -0.014 | saracatinib 0 | sotrastaurin 0.008

MPP5 (UniProt Q8N3R9)
inactive: ibrutinib 0 | ralimetinib 0.019 | [5] -0.063 | [6] -0.079 | [2] -0.082 | [13] -0.067 | [1] 0.017 | [7] 0.014 | vemurafenib -0.029 | barasertib -0.058 | [3] -0.011 | [10] 0.042 | [11] -0.084 | [12] -0.038 | saracatinib -0.04 | sotrastaurin -0.006

MARCHF6 (UniProt O60337)
inactive: [4] -0.021 | [6] -0.012 | [2] 0.014 | [13] 0.101 | [1] 0.004 | [8] 0.032 | vemurafenib 0.043 | [9] 0.052 | barasertib 0.233 | [3] 0.038 | volasertib 0.078 | [11] -0.023 | [12] 0.013 | saracatinib -0.13 | sotrastaurin 0.034
active: ibrutinib -0.395

MED28 (UniProt Q9H204)
UniProt Q9H204, sequence (Q9H204 whole entry, looked up): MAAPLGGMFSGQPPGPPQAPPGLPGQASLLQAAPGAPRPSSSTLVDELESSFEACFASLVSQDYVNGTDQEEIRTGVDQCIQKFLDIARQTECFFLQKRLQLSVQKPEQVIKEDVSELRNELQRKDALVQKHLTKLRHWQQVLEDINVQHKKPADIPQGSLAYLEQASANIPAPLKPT
inactive: [4] -0.067 | ralimetinib -0.032 | [5] -0.025 | [6] -0.002 | [2] -0.088 | [13] -0.039 | [1] 0.11 | [7] 0.021 | [8] 0.009 | [9] -0.004 | volasertib 0.096 | [10] 0.053 | [11] -0.063 | [12] 0.322 | saracatinib -0.032 | sotrastaurin -0.028

MOCS3 (UniProt O95396)
inactive: ibrutinib 0.045 | ralimetinib -0.016 | [5] -0.014 | [6] -0.018 | [2] 0.056 | [13] -0.04 | [1] 0.079 | [7] 0.001 | vemurafenib -0.12 | barasertib -0.018 | [3] -0.038 | [10] 0.037 | [11] -0.273 | [12] 0.264 | saracatinib 0.06 | sotrastaurin 0.11

KIF21A (UniProt H0YI78)
inactive: ibrutinib -0.187 | [4] -0.073 | [6] -0.006 | [2] 0.107 | [13] 0.017 | [8] 0.031 | [9] 0.017 | barasertib -0.198 | volasertib -0.008 | saracatinib -0.151
